Screens as filed in PubChem.
SENP8 block-1: SENP8 (human) protease inhibition. recombinant SENP8, Nedd8 substrate fluorescence. inhibition, % at 20 µM. 360,000 tested, 0.64% active. AID 602440; in the data active = inhibition mostly above about 40%, no sharp cut-off; inactive = mostly below about 27%
Target sequence (Q96LD8 whole entry, looked up): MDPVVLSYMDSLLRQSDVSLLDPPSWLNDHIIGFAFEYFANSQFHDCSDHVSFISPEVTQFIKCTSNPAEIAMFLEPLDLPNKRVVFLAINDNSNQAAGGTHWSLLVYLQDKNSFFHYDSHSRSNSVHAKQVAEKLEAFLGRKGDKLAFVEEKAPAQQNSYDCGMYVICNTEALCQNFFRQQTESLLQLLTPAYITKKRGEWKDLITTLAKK
SENP6 inh: SENP6 protease inhibition. Recombinant SENP6 catalytic domain, aminoluciferin luminescence. inhibition, % at 10 µM. 330,000 tested, 1.8% active. AID 2599;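 active = inhibition above about 50% at the single tested dose, limit read from the data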;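 note: plate controls were DMSO wells with enzyme for no effect and DMSO wells lacking enzyme for full effect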
SENP7 block: SENP7 protease inhibition. AID 434973. Q9BQF6. 330,000 tested, 1.5% active. inhibition, % at 5 µM. recombinant SENP7, Z-RLRGG-aminoluciferin luminescence, 40 min;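 active = inhibition above about 50% at the single test dose, limit read from the data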;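 note: plate controls were DMSO with enzyme for no effect and no enzyme buffer wells for full effect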
Target sequence (Q9BQF6 706-1050 limits assumed): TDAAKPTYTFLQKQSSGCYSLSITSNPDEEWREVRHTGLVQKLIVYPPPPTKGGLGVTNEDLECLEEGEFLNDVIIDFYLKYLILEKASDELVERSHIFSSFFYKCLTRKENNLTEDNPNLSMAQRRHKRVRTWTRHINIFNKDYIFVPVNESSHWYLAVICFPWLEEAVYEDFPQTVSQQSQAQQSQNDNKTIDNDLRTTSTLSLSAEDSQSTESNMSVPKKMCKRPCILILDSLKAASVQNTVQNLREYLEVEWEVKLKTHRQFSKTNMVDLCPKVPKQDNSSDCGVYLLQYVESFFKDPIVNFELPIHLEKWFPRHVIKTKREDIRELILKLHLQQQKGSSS
HSP90 inh: inhibitors of HSP90 luciferase refolding in rabbit reticulocyte lysate; luciferase refolding luminescence, 3 h; inhibition, % at 5.6 µM; 290,000 tested, 0.91% active; AID 1789;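 active = inhibition above the screen-wide mean plus 3 SD, computed separately per campaign, cut at about 16% in these data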;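 note: 0% = DMSO wells and 100% = 60 µM geldanamycin wells; inhibitors lower the luminescence because luciferase stays unfolded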
SENP8 block-2: SENP8 protease inhibition; Q96LD8; purified SENP8, Z-RLRGG-aminoluciferin cleavage, luminescence; inhibition, % at 10 µM; 330,000 tested, 1.2% active; AID 2540; in the data active = inhibition above about 50%
SENP8 confirm: confirmation of human SENP8 protease inhibitors; shares compounds with SENP7 block; Recombinant SENP8, Z-RLRGG-aminoluciferin luminescence, 60 min; inhibition, % at 12.5 µM; 6,200 tested, 40% active;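 active = mean inhibition across replicates above about 50%, limit read from the data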
SENP6 conf: confirmation of human SENP6 protease inhibitors. shares compounds with SENP7 block. recombinant SENP6, Z-RLRGG-aminoluciferin luminescence. inhibition, % at 12.5 µM. 6,200 tested, 58% active. AID 488915
SENP7 confirm: human SENP7 inhibition, confirmed; shares compounds with SENP7 block; recombinant SENP7, Z-RLRGG-aminoluciferin luminescence, 40 min; inhibition, % at 12.5 µM; 6,200 tested, 69% active; AID 488917
Casp3 select: caspase-3 inhibition (SENP selectivity assay) | shares compounds with SENP7 block | purified caspase-3, Z-DEVD-aminoluciferin luminescence, 60 min | inhibition, % at 12.5 µM | 6,200 tested, 60% active;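 active = mean inhibition above about 50%, limit read from the data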;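 note: plate controls were enzyme with DMSO for no effect and wells without caspase-3 for full effect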
SENP luc ctr: counter-screen for SENP inhibitors: luminescence interference | 6,200 tested, 39% active | shares compounds with SENP7 block | Pre-incubated SENP8/Z-RLRGG-aminoluciferin, luciferase luminescence interference | inhibition, % at 12.5 µM;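 active = mean inhibition above about 50% when retested at one dose, limit read from the data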;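 note: plate controls were DMSO wells with completed reaction for no effect and substrate without enzyme for full effect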
Numbers without * were called inactive; i = inactive; x = not tested or not shown. A selection: hits, their analogues and other compounds. The true share with any hit is near 2.8%.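 Rule for the calls, unless noted: active = mean inhibition above about 50% in the one-dose retest (limit read from the data); inactive = the rest.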

SMILES	SENP8 block-1	SENP6 inh	SENP7 block	HSP90 inh	SENP8 block-2	SENP8 confirm	SENP6 conf	SENP7 confirm	Casp3 select	SENP luc ctr
O=C(CNc1cccc2ccccc12)N/N=C/c1ccc(C(=O)O)cc1	-199	71*	30	-3	58*	-8	-3	-5	4	3
N#Cc1c(N(CCO)CCO)nc(N)c2c(N)nc3c(c12)CC(=O)N3CC1CCCO1 (stereo not given)	-408	-13	39	0	67*	-6	3	-6	1	3
CCc1ccc(S(=O)(=O)Nc2cc(SCC(=O)O)c(O)c3ccccc23)cc1	33	73*	30	3	28	15	37	12	0	8
CN(C)S(=O)(=O)c1cccc(C(=O)NCc2cccs2)c1	10	-3	6	-1	-4	x	x	x	x	x
CC(C)(C)c1ccc(OCc2nc(-c3ccccn3)no2)c(Br)c1	18	59*	43	4	18	45	57*	74*	33	21
COc1ccc(N=CC2=C(O)c3ccccc3C2=O)c(OC)c1	50*	90*	99*	33*	95*	53*	96*	102*	88*	3
CCOC(=O)Nc1ccc(Oc2ccccc2)cc1	8	12	12	-2	5	x	x	x	x	x
O=C(O)COn1c(-c2ccccc2)nc2ccc(Cl)cc21	-4	-18	-4	-2	-2	x	x	x	x	x
Cc1ccc(CNC(=O)CNC(=S)N(Cc2ccccc2)Cc2cccnc2)cc1	8	13	5	-4	-2	x	x	x	x	x
COc1ccccc1N(CC(=O)Nc1ccc(F)c(F)c1)S(C)(=O)=O	13	-2	2	0	1	x	x	x	x	x
Cc1ccc(NC(=S)N2CCN(c3ccccn3)CC2)cc1C	9	7	4	-1	-2	x	x	x	x	x
Cc1ccc(C(=O)/C=C/Nc2ccccc2C(N)=O)cc1	i	95*	90*	5	86*	22	90*	102*	94*	48
Oc1c(N=Nc2ccc(F)cc2)ccc2ccccc12	42*	82*	99*	3	86*	38	45	21	78*	12
O=C(O)c1ccc(OCc2ccc(C(=O)O)o2)cc1	24	88*	92*	-1	84*	87*	88*	99*	55*	71*
Cc1ccc(NCc2ccccc2O)cc1C	8	52*	34	-3	42	40	40	74*	41	57*
Cc1ccccc1-c1nc2cc(Cl)ccc2o1	10	16	81*	-2	58*	10	69*	94*	44	13
CCOC(=O)c1cc(-c2ccccc2)sc1NC(=O)c1ccc(OC)cc1	x	-10	1	-1	-10	x	x	x	x	x
O=C(Nc1ccc2ncccc2c1)c1cccc(Br)c1	7	53*	22	-2	29	41	37	65*	24	38
COc1ccc(N2CCN(C(=O)[C@H](Cc3c[nH]c4ccccc34)NC(C)=O)CC2)cc1	1	1	2	0	3	x	x	x	x	x
NC(=O)c1sc2nc3c(c(-c4cccs4)c2c1N)CCCC3	x	x	x	-2	x	x	x	x	x	x
Cc1csc(NC(=O)c2sccc2C)n1	-11	95*	96*	2	91*	95*	95*	101*	98*	94*
c1ccc(-c2cc3ccccc3cn2)cc1	-29	84*	91*	x	82*	65*	85*	96*	77*	39
COc1ccc(/C=N/N2C(=O)c3ccccc3C2=O)cc1	7	88*	87*	2	79*	3	74*	70*	85*	25
CCOC(=O)c1sc(NC(=O)CSc2nnnn2-c2ccccc2)nc1C	23	-17	1	-2	-6	x	x	x	x	x
COc1ccc(/C=C2\SC(=S)N(CCC(=O)Nc3cccc(C(=O)O)c3)C2=O)cc1	25	62*	6	-5	53*	35	33	21	21	15
SMILES	SENP8 block-1	SENP6 inh	SENP7 block	HSP90 inh	SENP8 block-2	SENP8 confirm	SENP6 conf	SENP7 confirm	Casp3 select	SENP luc ctr
c1ccc2c3c(cc(N4CCOCC4)c2c1)OC1(N2CCOCC2)CCCCC1O3 (stereo not given)	-290	80*	45	1	38	11	18	11	4	3
CN(C)c1ccc(NC(=O)c2ccc(COc3cccc(Cl)c3)o2)cc1	36	-23	-9	2	-11	x	x	x	x	x
COc1ccc(NC(=O)CSc2nnc(-c3cccs3)n2-c2ccccc2)cc1	10	3	0	0	5	x	x	x	x	x
CCc1sc(C(=O)Nc2nccs2)cc1C	-8	80*	80*	15	68*	83*	81*	96*	79*	15
CCOC(=O)c1cc(C(=O)Nc2cccc(C)c2)nn1C	7	40	59*	6	31	46	43	78*	72*	58*
O=C(Nc1ccccc1C(=O)O)c1ccc2ccccc2n1	-20	54*	26	2	35	65*	60*	83*	81*	49
Cc1ccc(C(=O)COC(=O)c2cccc(NC(=O)c3ccc([N+](=O)[O-])cc3[N+](=O)[O-])c2)cc1	10	67*	66*	-4	34	22	44	69*	45	46
O=C(NC1CCCCC1)N1CCN(Cc2nc3ccccc3c(=O)[nH]2)CC1	31	60*	-11	-1	-4	-5	-5	-6	-4	-4
COc1ccc(N(CC(=O)NCCSCc2ccc(Cl)cc2)S(C)(=O)=O)cc1Cl	11	-12	2	1	0	x	x	x	x	x
Cc1cc(C(=O)COC(=O)C2COc3ccccc3O2)c(C)n1CC1CCCO1 (stereo not given)	2	-19	4	9	-3	x	x	x	x	x
CCOc1ccccc1C(=O)Nc1cccc(-c2ccc(N3CCOCC3)nn2)c1	-15	78*	70*	x	55*	24	68*	89*	63*	17
COc1ccc(/C=N/NC(=S)Nc2c(C)n(C)n(-c3ccccc3)c2=O)cc1OC	10	-19	7	3	-2	x	x	x	x	x
CCc1ccccc1NC(=O)COc1ccc2c(c1)OCO2	11	-10	1	1	-7	x	x	x	x	x
CC1=NN(c2nc(-c3ccc(C)cc3)cs2)C(=O)C1N=Nc1cccc(C)c1 (stereo not given)	35	69*	-2	3	8	-2	16	-9	16	52*
CC(C)Oc1ccc(CC(=O)NNC(=S)Nc2ccccc2)cc1	13	-3	8	-3	-3	x	x	x	x	x
